# From PubChem BioAssay
# Only some compounds are listed: those with a hit (about 6.6% of all), similar ones and a draw of the others.
# Beta apoptosis: beta cell apoptosis inhibition; 300,000 compounds, 0.8% hits; protection from apoptosis, % (no concentration beside the values); INS-1E cytokine-induced death, ATP luminescence, 48 h; percent of positive-control rescue, neutral wells zero;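 active means Every replicate reaches about 75%, or at least half do and their mean reaches it too, limit read from the data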;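 further: higher means more ATP so stronger rescue from cytokine killing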
# GRIN3A LBD mod: modulators (binders) of human NR3A ligand-binding domain; NR3A LBD differential scanning fluorimetry, Tm shift; 0% = protein alone, 100% = glycine-bound protein; Tm shift relative to glycine control, % at 25 µM; 340,000 compounds, 2.5% hits; AID 1259313;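 active means melting temperature shift of at least 10% of the positive control shift, at one fixed dose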
# MPTP inh: permeability transition pore inhibition. isolated mouse mitochondria, Ca2+ swelling absorbance, 30 min. AID 602449. inhibition, % at 10 µM. 360,000 compounds, 1.4% hits;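 active means inhibition of 50% or more, scaled per plate between neutral and stimulator controls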
# Mdm2-MdmX inh: inhibitors of human Mdm2/MdmX interaction. 330,000 compounds, 3% hits. SaOS-2 split-luciferase Mdm2/MdmX complementation, luminescence. O15151+Q00987. inhibition, % at 8 µM. AID 485346;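 active means inhibition of at least 50% at 8 µM in the primary screen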
# Target sequence (O15151 whole entry, looked up): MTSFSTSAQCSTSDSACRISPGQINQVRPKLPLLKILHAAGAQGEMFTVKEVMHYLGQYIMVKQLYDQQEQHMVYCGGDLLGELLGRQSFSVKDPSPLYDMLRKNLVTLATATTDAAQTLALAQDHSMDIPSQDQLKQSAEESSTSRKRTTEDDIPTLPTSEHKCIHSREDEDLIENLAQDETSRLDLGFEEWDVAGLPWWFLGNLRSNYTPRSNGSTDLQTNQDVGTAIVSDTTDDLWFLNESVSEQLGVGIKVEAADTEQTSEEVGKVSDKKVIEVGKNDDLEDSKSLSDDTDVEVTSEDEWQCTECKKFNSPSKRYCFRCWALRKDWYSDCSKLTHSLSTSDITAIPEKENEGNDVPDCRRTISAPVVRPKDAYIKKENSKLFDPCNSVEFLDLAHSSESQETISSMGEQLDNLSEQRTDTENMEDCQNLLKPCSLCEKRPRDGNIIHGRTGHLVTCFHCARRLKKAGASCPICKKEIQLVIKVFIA
# Target sequence (Q00987 whole entry, looked up): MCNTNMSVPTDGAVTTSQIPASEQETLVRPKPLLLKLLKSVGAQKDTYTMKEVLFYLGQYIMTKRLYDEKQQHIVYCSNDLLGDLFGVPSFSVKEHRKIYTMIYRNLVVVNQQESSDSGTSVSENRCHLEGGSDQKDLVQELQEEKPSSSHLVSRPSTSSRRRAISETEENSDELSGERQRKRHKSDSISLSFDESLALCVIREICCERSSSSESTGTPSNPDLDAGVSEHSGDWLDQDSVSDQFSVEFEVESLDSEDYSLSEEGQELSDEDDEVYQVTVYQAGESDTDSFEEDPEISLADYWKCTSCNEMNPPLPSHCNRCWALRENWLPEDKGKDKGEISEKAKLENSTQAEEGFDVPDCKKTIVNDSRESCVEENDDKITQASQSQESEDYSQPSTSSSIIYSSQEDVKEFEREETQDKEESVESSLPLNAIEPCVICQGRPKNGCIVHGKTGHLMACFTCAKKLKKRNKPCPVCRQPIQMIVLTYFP
# Gli-Sufu antag: Gli-Sufu pathway antagonism. 340,000 compounds, 0.74% hits. inhibition, % at 5 µM. AID 588413. Sufu-KO-LIGHT fibroblasts, Gli luciferase reporter luminescence;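 active means inhibition above about 55%, limit read from the data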
# CSC inhib: blocks cancer stem cells; inhibition, % at 7.5 µM; 300,000 compounds, 1.1% hits; AID 2717; cancer stem cell-like cells viability, luminescence; in the data active means inhibition above about 75%; tested in HMLE shEcad cells
# Rh123 counter: Rhodamine 123 counter-screen of mitochondrial pore hits; isolated mitochondria, membrane potential, Rhodamine 123 fluorescence; 5,000 compounds, 78% hits; shares compounds with MPTP inh; inhibition, % at 10 µM; in the data active means inhibition above about 22%
# MPTP swell DR: MPTP inhibition, dose response swelling confirmation | shares compounds with MPTP inh | isolated mitochondria swelling, absorbance | IC50, µM | 780 compounds, 58% hits | AID 651561; in the data active means IC50 below about 20 µM
# MPTP counter DR: counter-screen for mitochondrial permeability transition pore inhibitors, dose response; shares compounds with MPTP inh; isolated mitochondria counterscreen, fluorescence read-out; IC50, µM; 780 compounds, 49% hits; in the data active means IC50 below about 80 µM
# A number is an active result; i = inactive; nt = no result shown.
SMILES,Beta apoptosis,GRIN3A LBD mod,MPTP inh,Mdm2-MdmX inh,Gli-Sufu antag,CSC inhib,Rh123 counter,others
CCC(=O)Nc1ccc(S(=O)(=O)NC[C@H]2O[C@@H](n3cc(C)c(=O)[nH]c3=O)C[C@@H]2O)cc1,nt,nt,i,nt,nt,nt,nt,
CCC(C)N1CCN(S(=O)(=O)Cc2ccccc2)CC1 (stereo not drawn),i,i,i,i,i,i,nt,
CN(c1ccc(OCC(=O)OCC(=O)Nc2ccc(F)cc2)cc1)S(=O)(=O)c1ccc(Cl)cc1,i,i,i,i,i,i,nt,
CCOC(=O)C1CCN(C(=O)c2ccccc2NS(=O)(=O)c2ccc(F)cc2)CC1,i,i,i,i,i,i,nt,
Cc1oc(-c2cccc(Cl)c2)nc1CN1CCCC(C(=O)NC(C)c2ccc3c(c2)OCCO3)C1 (stereo not drawn),i,i,51,i,i,i,i,MPTP swell DR=12;MPTP counter DR=20
COc1ccc(-c2nc(NC(C)=O)sc2-c2ccccc2)cc1,nt,i,82,i,i,nt,i,MPTP swell DR=i;MPTP counter DR=i
COc1cccc(NC(=O)N(C)C[C@@H]2OCc3cn(nn3)CCCC(=O)N([C@H](C)CO)C[C@H]2C)c1,nt,nt,i,nt,nt,nt,nt,
CCOc1cc(C)c(-c2onc(C(F)(F)F)c2-c2csc(C)n2)c(O)c1,i,i,70,i,i,i,83,
CC1(C)N=C(N)N=C(N)N1c1ccc(CCCCc2ccccc2)cc1,nt,nt,64,nt,nt,nt,60,
COc1cccc2sc(N)nc12,i,i,i,i,i,i,nt,
COc1cc(C=CC(=O)N2CCN(CC(=O)N3CCCC3)CC2)cc(OC)c1OC,nt,nt,i,nt,nt,nt,nt,
COC(=O)c1c(NC(=S)NN2CCOCC2)sc2c1CCCC2,i,i,i,i,i,i,nt,
O=C(COC(=O)C1(c2cccc(F)c2)CCCC1)NCc1ccc2c(c1)OCO2,i,i,i,i,i,i,nt,
O=C(Nc1ccc(Cl)cc1)Nc1cc([N+](=O)[O-])ccc1F,i,i,93,i,i,i,93,
Cc1ccccc1/C=N/Nc1ccnc2cc(Cl)ccc12,95,i,99,nt,i,84,91,
CC(=O)N1c2ccc(S(=O)(=O)NCC3CCC(C(=O)Nc4cccc(C)n4)CC3)cc2CC1C (stereo not drawn),i,i,i,i,i,i,nt,
O=C(NNC(=S)Nc1ccc(Cl)cc1)c1ccccc1OC(F)F,i,i,73,i,i,i,86,
O=C(Cn1ncn2nc(-c3ccccc3)cc2c1=O)NCc1ccccn1,i,i,i,i,i,i,nt,
CCCN(CC(=O)Nc1ccccc1C)C(=O)CCCOc1ccc(Br)cc1,i,i,i,i,i,i,nt,
COc1ccc(NC(=O)CSc2ncccc2C(=O)OC(C)C)cc1OC,i,i,71,i,i,i,60,
COC(=O)Cn1c(CN2CCC(Cc3ccccc3)CC2)nc2c1c(=O)n(C)c(=O)n2C,nt,i,56,i,i,i,103,
CSC(C1CCCC1)n1nnc2ccccc21 (stereo not drawn),i,i,i,i,i,i,nt,
Cc1c(NC(=O)c2cc3c(s2)-c2ccccc2OC3)cccc1[N+](=O)[O-],i,i,64,i,i,i,77,
CC(CC(=O)Nc1ccc(Cl)c([N+](=O)[O-])c1)c1ccccc1 (stereo not drawn),i,i,105,i,i,i,90,
COc1cccc(C(=O)Nc2ccc(NC(=O)Cc3ccccc3)cc2)c1,nt,i,i,i,i,i,nt,
SMILES,Beta apoptosis,GRIN3A LBD mod,MPTP inh,Mdm2-MdmX inh,Gli-Sufu antag,CSC inhib,Rh123 counter,others
CCc1ccccc1NC(=O)Nc1cc(F)ccc1F,i,i,58,i,i,i,88,
COc1ccccc1NS(=O)(=O)c1ccc(N/N=C(\C)C(C)C)c([N+](=O)[O-])c1,78,i,76,i,i,i,55,
CC(C)OC(=O)NCCOC(=O)Nc1cccc(Cl)c1,i,i,100,i,i,i,93,
O=C(Nc1cc(Sc2nc3ccccc3s2)cc([N+](=O)[O-])c1)c1ccccc1,i,i,90,i,i,i,73,
Cc1c(C(=O)NN)[nH]c2ccc([N+](=O)[O-])cc12,i,i,i,i,i,i,nt,
Cc1nc2c(OCc3cccc(Cl)c3)cccn2c1N(C)Cc1cccs1,nt,nt,71,nt,nt,nt,86,
O=[N+]([O-])c1cc(Br)cc(C=Nc2ccc3c(c2)OCO3)c1O,i,i,75,i,i,i,52,
CCOC(=O)c1ccc(S(=O)(=O)N2CCN(S(=O)(=O)CC)CC2)cc1,i,i,60,i,i,i,i,MPTP swell DR=i;MPTP counter DR=i
N#C/C(=C(/O)COC(=O)c1ccccc1O)c1nc2ccccc2s1,i,13,100,i,i,i,94,
CCOC(=O)/C=C1\NC(C)(C)Cc2cc(OC)c(OC)cc21,i,i,i,i,i,nt,nt,
COc1ccc(C(=O)Nc2nc3ccc4nc(C)sc4c3s2)cc1,i,i,i,i,i,i,nt,
O=C(NC(=S)Nc1cccnc1)c1cccs1,i,i,i,i,i,nt,nt,
CCOC(=O)C1(Cc2ccccc2)CCN(Cc2cnn(-c3ccccc3)c2)CC1,i,i,62,i,i,i,i,MPTP swell DR=15;MPTP counter DR=33
COC(=O)C1CCCCN1C(=O)c1cc(COc2cccc3cnccc23)on1 (stereo not drawn),101.3,nt,92.9,i,nt,i,99.7,
O=C(Nc1ccccc1)Nc1ccccc1NS(=O)(=O)c1cccs1,i,22,61,i,i,i,65,
COc1ccc(NS(=O)(=O)c2cc3c(cc2C)N(C(C)=O)CCO3)c(OC)c1,i,i,i,i,i,i,nt,
COc1ccc(-c2noc(CCC(=O)NCCCN3CCC(Cc4ccccc4)CC3)n2)cc1,i,i,63,i,i,i,42,
COC(=O)c1sc(NC(=S)NC(=O)c2ccccc2Cl)nc1C,nt,i,i,i,i,i,nt,
Cc1ccc2[nH]c(C(=O)N/N=C/c3ccc([N+](=O)[O-])cc3)c(C)c2c1,i,19.9,50.7,i,i,i,73.5,
CC(CNC(=S)Nc1cc(F)cc(F)c1)CSc1ccc(Cl)cc1 (stereo not drawn),i,10.4,97.1,i,i,86.9,88.8,
COc1cc(NC(=O)CN2C(=O)C(C)N(c3ccc(C)cc3)C2=O)cc(OC)c1 (stereo not drawn),i,i,i,i,i,i,nt,
CNC(=O)Nc1cc(C(F)(F)F)cc(C(F)(F)F)c1,i,i,64,i,i,i,94,
COc1ccccc1CNc1nc(Nc2ccccc2-n2cccn2)c2sccc2n1,nt,nt,i,nt,nt,nt,nt,
CCOC(=O)c1c(C)oc(NC(=O)COc2ccc(Cl)cc2C)c1C#N,i,i,70,i,i,i,51,
CC(C)OC(=O)NCCOC(=O)Nc1ccc(Cl)c(Cl)c1,i,i,97,i,i,i,98,
CCN1C(=O)[C@H]2[C@H]3CN=C(SCc4ccc(C(=O)OC)cc4)N3[C@@](C)(C(=O)OC)[C@H]2C1=O,nt,i,i,i,i,nt,nt,
